Results on 26 molecules are retold here after PubChem BioAssay.

Values without a mark were called inactive. Some of the results follow. Calls of active or inactive are those of the source.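 Rule for the calls, unless noted: active = membrane potential signal moved up or down beyond 5 SD of buffer control wells, in both duplicate plates, actives on both sides; inactive = the rest.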

Assay [1] can be described thus: nonspecific voltage dye response without TRPC6 – cell-based, parental HEK293, counter-screen for TRPC6 modulator project, confirmation (AID 488924;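 active = membrane potential signal moves up or down beyond 5 SD from buffer-only wells, on both duplicate plates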). The following applies: parental HEK293, membrane potential dye fluorescence; at 10 µM. (A counterscreen serves to expose hits that act by an unwanted route or on another target.)
Assay [2] can be described thus: membrane potential response modulators in host HEK293 cells – cell-based, second counter-screen, parental HEK293, membrane potential dye, counter-screen for TRPC6 modulator project, confirmation (AID 488926;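 active = membrane potential signal drops by more than 5 SD from the mean control signal, in both duplicate plates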;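 for inhibition: plate controls were acetylcholine ECmax control wells for no effect and buffer only wells for full effect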). The following applies: parental HEK293, membrane potential dye fluorescence, at 10 µM, after compound, maximal acetylcholine stimulation; stronger effect = higher value.

Assay [3] deals with Transient receptor potential cation channel subfamily C member 4 (mouse). Description: off-target membrane potential effects via mouse TRPC4 – cell-based, HEK293 TRPC4/mu-opioid, membrane potential dye, selectivity assay for TRPC6 modulator project, confirmation (AID 488927).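 For percent change from control (negative = decrease, positive = increase): plate controls were assay buffer wells for no effect and DAMGO maximal-effect wells for full effect.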 The following applies: membrane potential fluorescence, at 10 µM.
In assay [4] the test system is TRPC4 (transient receptor potential cation channel C4), mouse. Description: DAMGO-evoked mouse TRPC4 response blockade – cell-based, second screen, HEK293 TRPC4/mu-opioid, membrane potential dye, selectivity assay for TRPC6 modulator project, confirmation (AID 488928;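 active = drop in membrane potential signal beyond 5 SD of the control wells in both duplicate plates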;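 note: TRPC4 counter screen for TRPC6 hits run under conditions tuned for TRPC6 not TRPC4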). The following applies: membrane potential dye fluorescence, at 10 µM, stimulated with maximal-effect DAMGO; stronger effect = higher value.

In assay [5] the target is Short transient receptor potential channel 6 (Mus musculus) (UniProt Q61143). Description: blockers of TRPC6 cation channel activity – HEK293 cells, membrane potential dye, duplicate, confirmation (AID 488960;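 active = fluorescence ratio falls more than 5 SD below the full-stimulation control mean, in both duplicate runs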;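 for inhibition: integrated fluorescence ratio of peak minus minimum over baseline after agonist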). The following applies: ACh-evoked depolarization, at 10 µM; stronger effect = higher value.
Assay [6] has the same target. Nature of the assay: mouse TRPC6 channel activators, confirmation, HEK293 cells, membrane potential dye, duplicate (AID 488961;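 active = ratio signal rise beyond 5 SD above unstimulated control wells' mean, seen in both duplicate runs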;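 for activation: plate controls were buffer EC0 wells for no effect and acetylcholine ECmax response for full effect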). The following applies: HEK293-TRPC6 membrane potential dye fluorescence, FDSS, at 10 µM; stronger effect = higher value.
A short description of assay [7]: nonspecific flux increase, KCNQ1-free cells – parental CHO cells, counter-screen for KCNQ1 potentiator project (AID 493006;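 active = duplicate-averaged activation above buffer control mean plus 5 SD of those controls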). The following applies: parental CHO-K1 cells, FluxOR thallium flux, at 10 µM; stronger effect = higher value.
Assay [8] addresses Potassium voltage-gated channel subfamily KQT member 1 (Homo sapiens) (UniProt P51787). Nature of the assay: enhancement of KCNQ1 channel thallium flux – FluxOR thallium flux, CHO cells, duplicates, confirmation (AID 493007;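 active = potentiation averaged over duplicate wells exceeding buffer-only control mean by more than 3 SD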;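 note: cells depolarized by a potassium plus thallium sulfate stimulus after compound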). The following applies: KCNQ1 cell line, FluxOR thallium flux fluorescence, at 10 µM; stronger effect = higher value, % of reference activator effect, buffer zero.
For assay [9], the target named is Potassium voltage-gated channel subfamily KQT member 2 (Rattus norvegicus) (UniProt O88943). Nature of the assay: KCNQ2 thallium flux enhancement – KCNQ2-CHO-K1 cells, selectivity assay for KCNQ1 potentiator project (AID 493009;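 active = mean duplicate potentiation above the buffer control mean plus 5 SD of buffer wells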;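 note: assay conditions were tuned for KCNQ1 rather than KCNQ2 modulators; signal is max minus min fluorescence divided by baseline after thallium stimulus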). The following applies: FluxOR thallium flux fluorescence, at 10 µM; stronger effect = higher value, scaled: buffer 0, activator control 100.
In assay [10] the target is Potassium voltage-gated channel subfamily KQT member 1 (Homo sapiens) (UniProt P51787). Description: KCNQ1 activators by electrophysiology – IonWorks patch clamp, KCNQ1-CHO cells, orthogonal assay for KCNQ1 potentiator project, confirmation (AID 493184;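 active = current rise at least 3 SD above the untreated control mean in each of two repeat wells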). The following applies: automated patch clamp current, at 10 µM; stronger effect = higher value. A general note: In patch-clamp work, channel activity is measured electrically.
Chain of Potassium voltage-gated channel subfamily KQT member 1 (Homo sapiens) (P51787 whole entry, looked up): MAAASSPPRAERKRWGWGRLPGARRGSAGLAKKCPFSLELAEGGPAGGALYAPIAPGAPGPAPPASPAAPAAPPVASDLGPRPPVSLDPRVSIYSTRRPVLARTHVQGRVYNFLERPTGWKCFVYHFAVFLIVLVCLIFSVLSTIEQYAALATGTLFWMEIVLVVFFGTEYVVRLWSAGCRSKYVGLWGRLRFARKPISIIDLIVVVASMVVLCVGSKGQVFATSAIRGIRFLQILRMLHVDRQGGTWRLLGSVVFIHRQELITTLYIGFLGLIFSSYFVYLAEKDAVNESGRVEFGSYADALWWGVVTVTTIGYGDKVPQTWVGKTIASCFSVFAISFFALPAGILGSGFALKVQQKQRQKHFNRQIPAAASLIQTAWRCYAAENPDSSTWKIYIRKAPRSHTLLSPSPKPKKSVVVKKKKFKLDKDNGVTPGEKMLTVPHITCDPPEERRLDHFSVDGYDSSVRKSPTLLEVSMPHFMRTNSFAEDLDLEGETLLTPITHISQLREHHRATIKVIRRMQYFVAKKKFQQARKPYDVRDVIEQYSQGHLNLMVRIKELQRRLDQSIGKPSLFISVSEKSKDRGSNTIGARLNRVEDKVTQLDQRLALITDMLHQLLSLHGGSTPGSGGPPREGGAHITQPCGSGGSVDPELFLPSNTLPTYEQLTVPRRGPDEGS

Chain of Short transient receptor potential channel 6 (Mus musculus) (Q61143 whole entry, looked up): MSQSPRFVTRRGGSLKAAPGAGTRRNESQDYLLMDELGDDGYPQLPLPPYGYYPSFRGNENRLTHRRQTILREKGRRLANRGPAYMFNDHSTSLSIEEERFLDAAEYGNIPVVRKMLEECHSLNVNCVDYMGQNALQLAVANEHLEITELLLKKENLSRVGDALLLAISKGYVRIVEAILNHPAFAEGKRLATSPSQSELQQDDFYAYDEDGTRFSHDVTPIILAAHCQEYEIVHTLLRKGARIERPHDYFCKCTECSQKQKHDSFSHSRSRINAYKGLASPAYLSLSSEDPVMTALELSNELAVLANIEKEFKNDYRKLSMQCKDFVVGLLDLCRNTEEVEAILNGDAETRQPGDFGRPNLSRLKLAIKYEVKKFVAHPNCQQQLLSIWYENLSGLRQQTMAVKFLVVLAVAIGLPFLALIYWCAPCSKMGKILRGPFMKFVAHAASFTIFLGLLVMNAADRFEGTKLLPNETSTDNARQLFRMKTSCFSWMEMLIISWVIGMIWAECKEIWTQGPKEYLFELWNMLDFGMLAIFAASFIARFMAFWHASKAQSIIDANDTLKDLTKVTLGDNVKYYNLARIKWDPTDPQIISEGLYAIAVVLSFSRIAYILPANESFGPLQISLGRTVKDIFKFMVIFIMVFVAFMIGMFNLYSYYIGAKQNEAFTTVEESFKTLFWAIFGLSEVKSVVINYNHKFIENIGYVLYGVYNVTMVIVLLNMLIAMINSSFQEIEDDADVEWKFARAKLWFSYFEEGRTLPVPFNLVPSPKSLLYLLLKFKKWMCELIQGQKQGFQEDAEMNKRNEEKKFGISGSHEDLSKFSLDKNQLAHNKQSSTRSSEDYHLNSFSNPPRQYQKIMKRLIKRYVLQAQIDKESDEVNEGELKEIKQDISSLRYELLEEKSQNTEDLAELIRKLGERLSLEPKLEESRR
Chain of Potassium voltage-gated channel subfamily KQT member 2 (Rattus norvegicus) (O88943 whole entry, looked up): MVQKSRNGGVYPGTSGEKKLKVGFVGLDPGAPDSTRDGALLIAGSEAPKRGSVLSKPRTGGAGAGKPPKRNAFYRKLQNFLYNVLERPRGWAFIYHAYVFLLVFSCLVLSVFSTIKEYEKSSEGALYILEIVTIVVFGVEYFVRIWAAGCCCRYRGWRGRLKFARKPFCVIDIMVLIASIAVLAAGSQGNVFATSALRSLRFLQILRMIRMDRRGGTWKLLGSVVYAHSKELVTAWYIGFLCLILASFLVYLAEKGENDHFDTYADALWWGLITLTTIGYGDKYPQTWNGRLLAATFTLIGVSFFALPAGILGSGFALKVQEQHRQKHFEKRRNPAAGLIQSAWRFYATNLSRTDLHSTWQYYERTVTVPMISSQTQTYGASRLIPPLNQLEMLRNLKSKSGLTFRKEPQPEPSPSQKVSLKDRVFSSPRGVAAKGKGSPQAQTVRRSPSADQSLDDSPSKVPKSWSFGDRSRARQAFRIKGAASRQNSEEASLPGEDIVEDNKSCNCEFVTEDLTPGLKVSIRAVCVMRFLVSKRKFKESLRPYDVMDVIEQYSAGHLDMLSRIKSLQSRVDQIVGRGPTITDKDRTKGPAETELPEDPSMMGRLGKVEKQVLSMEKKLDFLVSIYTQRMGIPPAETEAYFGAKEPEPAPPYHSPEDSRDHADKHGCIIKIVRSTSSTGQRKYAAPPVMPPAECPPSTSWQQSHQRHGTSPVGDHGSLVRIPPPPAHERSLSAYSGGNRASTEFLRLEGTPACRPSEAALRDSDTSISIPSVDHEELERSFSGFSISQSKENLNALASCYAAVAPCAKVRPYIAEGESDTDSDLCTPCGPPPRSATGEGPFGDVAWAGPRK

`CCc1ccc(-c2cc(C(=O)NN3CCN(C)CC3)c3ccccc3n2)cc1`: the outcome in assay [1], in [2], in assay [3], in [5] and in assay [6] was inactive. Further, the inhibition in assay [4] was 41% (active).

`CCN1CCN(c2nc(Nc3cc(OC)ccc3OC)nc(Nc3cc(OC)ccc3OC)n2)CC1`: the outcome in assay [1], in assay [2], in assay [3], in [5] and in assay [6] was inactive. Moreover, in assay [4], the inhibition is 55.5% (active).

On to `CCN(CC)CCNc1nc(-c2ccc(OC(F)F)cc2)c(C)s1`, for which the outcome in [1], in assay [2], in assay [3], in assay [5] and in [6] was inactive. Also, the inhibition in [4] is 50.5% (active).

Regarding `Cc1cccn2c(=O)c3cc(C#N)c(=O)n(CCCN4CCOCC4)c3nc12`, the membrane potential signal change in assay [1] was -248% (active). Besides, the inhibition in assay [2] was 112% (active); in [4] it was 47.5% (active); in assay [5], 67.5% (active). For the same molecule, the percent change from control (negative = decrease, positive = increase) in assay [3] was -54% (active). The molecule was called inactive in assay [6].

For `COC(=O)c1ccc(NC(=O)CSc2nnc(-c3ccncc3)n2C)cc1`, in assay [1], the membrane potential signal change was 292% (active). The outcome in assay [2], in [4] and in [5] was inactive. Also, the percent change from control (negative = decrease, positive = increase) in assay [3] is 35.5% (active). Besides, the activation in [6] was 116% (active).

With `Cc1ccccc1NC(=O)CNc1ccccc1N1CCCCC1`, the outcome in assay [1], in [2], in assay [3], in [5] and in assay [6] was inactive. In addition, the inhibition in [4] was 52.5% (active).

Turning to `CN(C)c1ccc(/C=C2\NC(=S)N(Cc3ccccc3)C2=O)cc1`, the membrane potential signal change in [1] is 267% (active). Further, the outcome in assay [2], in assay [4], in assay [5] and in assay [6] was inactive. In assay [3], the percent change from control (negative = decrease, positive = increase) was 126% (active).

As for `CCN1CCN(c2ccc([N+](=O)[O-])cc2C(=O)c2ccc(Cl)cc2)CC1`, the membrane potential signal change in [1] is 150% (active). Also, the outcome in [2], in assay [5] and in assay [6] was inactive. Besides, the percent change from control (negative = decrease, positive = increase) in assay [3] is 20.5% (active). For the same molecule, the inhibition in [4] was 63.5% (active).

Regarding `CCCC(=O)Nc1ccc(C(=O)NCCCn2ccnc2)cc1`, the result in [1], in assay [2], in assay [3], in [4], in assay [5] and in assay [6] was inactive.

With `CCc1ccc(OCC(=O)N(Cc2ccccc2)C2CCS(=O)(=O)C2)cc1` (stereo unspecified), the result in assay [1], in assay [2], in assay [4], in assay [5] and in assay [6] was inactive. In [3], the percent change from control (negative = decrease, positive = increase) was 8.5% (active).

As for `Cc1nc(N=C(N)N)nc2c(C)cccc12`, the membrane potential signal change in assay [1] is -235% (active). Further, the inhibition in [2] was 76.5% (active); in [4], 60% (active); in assay [5], 67.5% (active). Further, in assay [3], the percent change from control (negative = decrease, positive = increase) is -42.5% (active). Besides, the outcome in assay [6] was inactive.

In the case of `CCOC(=O)c1sc2nc(CSCC(=O)OCc3ccc(C(=O)OC)o3)[nH]c(=O)c2c1C`, the membrane potential signal change in assay [1] is 148% (active). The result in assay [2], in assay [3] and in [4] was inactive. In addition, in [5], the inhibition is 90% (active). Also, the activation in assay [6] is 134% (active).

`CN(CC(=O)Nc1ccccc1[N+](=O)[O-])Cc1ccc(Br)cc1`: the result in assay [1], in assay [2], in assay [3], in assay [5] and in assay [6] was inactive. Further, in assay [4], the inhibition was 29% (active).

Take `Cc1cccc(-[n+]2c(-c3cccc(Br)c3)[nH]c3nc4ccccc4nc32)c1`: the result in assay [1], in assay [2], in [3], in assay [5] and in assay [6] was inactive. The inhibition in [4] was 51% (active).

On to `Cc1c(CCOC(=O)CC23CC4CC(CC(C)(C4)C2)C3)sc[n+]1Cc1ccc([N+](=O)[O-])cc1`, for which the membrane potential signal change in assay [1] was -103% (active). Also, the result in [2], in assay [4], in assay [5] and in assay [6] was inactive. Also, in [3], the percent change from control (negative = decrease, positive = increase) is -29.5% (active).

As to `COc1ccc(Cn2c(-c3ccc(Cl)cc3)c[n+]3ccccc23)cc1`, the membrane potential signal change in assay [1] was -296% (active). In addition, the result in assay [2] and in assay [6] was inactive. Moreover, in [3], the percent change from control (negative = decrease, positive = increase) was -51.5% (active). Further, the values for the inhibition in assay [4] and in assay [5] were 48% (active) and 50.5% (active), respectively.

Regarding `CN1CCN(c2ccc([N+](=O)[O-])c(Sc3nc4ccccc4[nH]3)c2)CC1`, in assay [1], the membrane potential signal change is -66.5% (active). The outcome in assay [2] and in assay [6] was inactive. Also, the percent change from control (negative = decrease, positive = increase) in [3] is -14.5% (active). The inhibition in [4] was 58.5% (active); in assay [5], 52.5% (active).

As to `CCCc1cc(=O)oc2c(C)c(O)c(CN3CCCCC3)cc12`, the result in assay [1], in assay [2], in [3], in [4] and in [6] was inactive. In addition, in assay [5], the inhibition was 54.5% (active).

On to `COc1cc2c(cc1OC)C(/C=C/c1ccco1)=NCC2`, for which the membrane potential signal change in assay [1] is -362% (active). Also, the inhibition in [2] is 83% (active); in assay [4], 62% (active); in [5], 72.5% (active). The percent change from control (negative = decrease, positive = increase) in [3] was -64% (active). Moreover, the molecule was classed as inactive in [6].

Consider `CCn1nnc2cc(C(=O)Nc3cc(S(C)(=O)=O)ccc3Cl)ccc21`, for which the result in assay [7], in assay [8], in assay [9] and in assay [10] was inactive.

For `O=C(CN1CCCCCC1)N1c2ccccc2Sc2ccc(C(F)(F)F)cc21`, the membrane potential signal change in [1] is 122% (active). Further, the result in [2], in [4] and in assay [6] was inactive. In assay [3], the percent change from control (negative = decrease, positive = increase) was 18.5% (active). Moreover, in assay [5], the inhibition was 46.5% (active).

Take `Cc1nn(Cc2ccc(C(=O)N3N=C(C(F)F)CC3(O)C(F)F)cc2)c(C)c1[N+](=O)[O-]` (stereo unspecified): the result in assay [1], in [2], in assay [4], in assay [5] and in [6] was inactive. For the same molecule, the percent change from control (negative = decrease, positive = increase) in [3] is -17.5% (active).

For the molecule `O=C(CN1CCCCCC1)NCCN1C(=O)S/C(=C\c2ccccc2Cl)C1=O`, the outcome in [1], in assay [2], in [3], in [5] and in assay [6] was inactive. The inhibition in assay [4] was 36% (active).

As for `CC(NC(=S)Nc1ccc(OC(F)F)cc1)c1ccc(F)cc1` (stereo unspecified), the result in [1], in assay [2], in assay [4], in assay [5] and in assay [6] was inactive. The percent change from control (negative = decrease, positive = increase) in assay [3] was -14.5% (active).

Turning to `CN1CCN(/N=C/c2ccc(-c3ccc([N+](=O)[O-])cc3)o2)CC1`, the membrane potential signal change in assay [1] is 407% (active). Further, the result in assay [2] was inactive. Besides, the percent change from control (negative = decrease, positive = increase) in assay [3] was 65.5% (active). The inhibition in assay [4] is 43.5% (active). Further, the activation in assay [6] is 158% (active).

Take `CN=C1c2cc3cc(OC)ccc3n2CCN1Cc1ccccc1`: the outcome in [7], in assay [8], in [9] and in assay [10] was inactive.

As a reminder, the inhibition is the relative decrease from the control value, in per cent.
